Source: PubChem BioAssay (EPA / NIEHS)
Several values for one entry are separate records, joined by “and”; a condition that tells them apart may be missing. Equal values may be shown once. Results filed as inconclusive are left out. The source holds several records for some structures; these can differ, active in one and inactive in another. Activity calls are given as the source filed them. How the source made its calls: active means hit-call score of the fitted dose curve at least 0.9, where 1 is the maximum; inconclusive means response in the unintended direction; inactive means score below 0.9.

Columns and labels:
[1] = TOX21_p53_BLA_p3_viability: Viability Assessment in the Tox21 HCT-116 p53 Agonism Beta-lactamase Assay, Phase 3 (AID 2283593);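 further: cells exposed to compound for 16 h before reading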
Summary of the method: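 Cellular ATP was quantified by CellTiter-Glo luminescence, read after 30 min at room temperature. Beforehand, HCT116 cells (4000/well) received compound 5 h post-seeding, 217-fold diluted from DMSO, then incubated 16 h at 37C.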

[2] = target: Cellular tumor antigen p53 (Homo sapiens) (UniProt P04637); experiment: TOX21_p53_BLA_p3_ratio: Tox21 HCT-116 p53 Agonism Beta-lactamase Assay, Ratio, Phase 3 (AID 2283596)
Chain of Cellular tumor antigen p53 (Homo sapiens) (P04637 whole entry, looked up): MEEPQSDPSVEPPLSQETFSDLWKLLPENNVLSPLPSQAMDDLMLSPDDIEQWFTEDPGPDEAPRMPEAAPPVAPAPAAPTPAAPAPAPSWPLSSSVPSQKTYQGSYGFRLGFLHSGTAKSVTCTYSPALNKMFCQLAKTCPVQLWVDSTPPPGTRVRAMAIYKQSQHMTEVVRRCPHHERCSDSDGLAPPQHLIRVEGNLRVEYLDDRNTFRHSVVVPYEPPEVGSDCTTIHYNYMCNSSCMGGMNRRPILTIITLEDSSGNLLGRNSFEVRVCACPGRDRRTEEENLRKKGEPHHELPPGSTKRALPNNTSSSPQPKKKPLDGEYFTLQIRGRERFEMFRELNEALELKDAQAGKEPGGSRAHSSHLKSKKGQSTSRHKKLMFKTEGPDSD
Summary of the method: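 Cells were seeded at 4000/well, rested 5 h at 37C, then dosed with DMSO compound solutions (217-fold dilution) for 16 h. CCF4-AM substrate was loaded for 2 h at room temperature, and the 460/530 nm emission ratio was fitted for gain of signal versus DMSO.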

[3] = TOX21_p53_BLA_p4_viability: Viability Assessment in the Tox21 HCT-116 p53 Agonism Beta-lactamase Assay, Phase 4 (AID 2283597);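 further: hits lower the luminescence signal meaning cytotoxicity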
Summary of the method: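 In this multiplexed secondary endpoint, HCT116 cells (4000 per well, compound at 5 h, 16 h treatment) received CellTiter-Glo after the beta-lactamase read. Luminescence after 30 min RT reflects ATP, and falling signal marks cytotoxicity.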

[4] = target: Cellular tumor antigen p53 (Homo sapiens) (UniProt P04637); experiment: TOX21_p53_BLA_p5_ratio: Tox21 HCT-116 p53 Agonism Beta-lactamase Assay, Ratio, Phase 5 (AID 2283599)
Summary of the method: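 Beta-lactamase reporter ratio (blue 460 nm over green 530 nm, 405 nm excitation) after 2 h CCF4-AM loading, in HCT-116 cells exposed 16 h at 37 C to compounds pinned at 217-fold dilution. Increases relative to DMSO baseline scored.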

[5] = TOX21_p53_BLA_p5_viability: Viability Assessment in the Tox21 HCT-116 p53 Agonism Beta-lactamase Assay, Phase 5 (AID 2283600)
Summary of the method: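 Here cell health was gauged by ATP levels in wells holding 4000 cells, each treated 16 h with DMSO-delivered compounds at 217-fold dilution; reduced luminescence marked toxicity.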

[6] = target: Cellular tumor antigen p53 (Homo sapiens) (UniProt P04637); experiment: TOX21_p53_BLA_p4_ratio: Tox21 HCT-116 p53 Agonism Beta-lactamase Assay, Ratio, Phase 4 (AID 2283601)
Summary of the method: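 Signal is the blue/green (460nm/530nm) ratio of cleaved versus uncleaved CCF4-AM substrate, read after 2 h substrate loading. Cells were HCT116 carrying the p53-responsive beta-lactamase reporter, dosed 16 h at 37C, 5% CO2; CellTiter-Glo measured in parallel.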

[7] = Tanguay_ZF_120hpf_MORT_legacy: (Legacy) Oregon State University Tanguay Lab 120 Hour Post-fertilization zebrafish Assay for Mortality (AID 2283633);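 on AC50: fitted as increase in binary mortality versus DMSO negative control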
Summary of the method: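 Single dechorionated Tropical 5D embryos were held with test chemical (0.64% DMSO final) from 6 to 120 hpf at 28C under foil. Deaths at 24 or 120 hpf were recorded as binary calls, analysed for increase over DMSO controls.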

[8] = Tanguay_ZF_120hpf_YSE_legacy: (Legacy) Oregon State University Tanguay Lab 120 Hour Post-fertilization zebrafish Assay for Yolk Sac Edema (AID 2283634);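 on AC50: actives raise the incidence of yolk sac edema above the DMSO baseline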
Summary of the method: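 Single dechorionated embryos were held in sealed plates at 28C with test chemical (0.64% DMSO final) from 6 hpf until 120 hpf. Edema of the yolk sac was then recorded as a binary endpoint; non-mortality endpoints were skipped for dead embryos.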

[9] = Tanguay_ZF_120hpf_AXIS_legacy: (Legacy) Oregon State University Tanguay Lab 120 Hour Post-fertilization zebrafish Assay for Body Axis Malformation (AID 2283635);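 on AC50: potency for an increased fraction of larvae scored with body axis malformation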
Summary of the method: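 Each dechorionated embryo was exposed alone from 6 hpf, with DMSO at 0.64% (vol/vol) and trimethyltin chloride 5 uM as positive control. Axis malformation was recorded at 120 hpf unless the embryo had died.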

[10] = Tanguay_ZF_120hpf_EYE_legacy: (Legacy) Oregon State University Tanguay Lab 120 Hour Post-fertilization zebrafish Assay for Eye Malformation (AID 2283636);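 further: binary presence or absence of eye malformation scored by brightfield in 120 hpf larvae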
Summary of the method: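 Binary brightfield scoring of eye defects at 120 hpf after static exposure from 6 hpf of single pronase-dechorionated wild-type embryos (28C, 0.64% DMSO). Non-mortality endpoints omitted where embryos died; fit vs DMSO.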

| SMILES | outcome [1] | outcome [2] | outcome [3] | outcome [4] | outcome [5] | outcome [6] | outcome [7] | outcome [8] | outcome [9] | AC50 [1] | AC50 [3] | AC50 [4] | outcome [10] | AC50 [8] | AC50 [9] | AC50 [2] | AC50 [6] | AC50 [7] | AC50 [10] | AC50 [5] |
| --- | --- | --- | --- | --- | --- | --- | --- | --- | --- | --- | --- | --- | --- | --- | --- | --- | --- | --- | --- | --- |
| O=C(O)C(F)(F)C(F)(F)C(F)(F)C(F)(F)C(F)(F)C(F)(F)C(F)(F)C(F)(F)C(F)(F)F | inactive | inactive | inactive | inactive | inactive | inactive | inactive | inactive | inactive |  |  |  |  |  |  |  |  |  |  |  |
| O=C(O)C(F)(F)C(F)(F)C(F)(F)C(F)(F)C(F)(F)C(F)(F)C(F)(F)C(F)(F)F |  | inactive |  |  | inactive | inactive | inactive | inactive | inactive | 56.9 µM (active) | 46.1 µM (active) | 82.9 µM (active) | inactive |  |  |  |  |  |  |  |
| ClC1=C(Cl)[C@]2(Cl)[C@@H]3[C@H]4C[C@H]([C@@H]5O[C@H]45)[C@@H]3[C@@]1(Cl)C2(Cl)Cl | inactive | inactive | inactive | inactive | inactive | inactive | inactive |  |  |  |  |  | inactive | 72 µM (active) | 45.4 µM (active) |  |  |  |  |  |
| COS(=O)(=O)OC | inactive | inactive | inactive | inactive | inactive | inactive | inactive | inactive | inactive |  |  |  | inactive |  |  |  |  |  |  |  |
| Cc1ccc(O)c(C)c1 | inactive | inactive | inactive | inactive | inactive | inactive | inactive | inactive | inactive |  |  |  | inactive |  |  |  |  |  |  |  |
| CCC(C)c1cc([N+](=O)[O-])cc([N+](=O)[O-])c1O (stereo not drawn) | inactive | inactive | inactive |  | inactive |  |  | inactive | inactive |  |  | 3.4 µM (active) | inactive |  |  | 0.984 µM (active) | 4.83 µM (active) | 0.462 µM (active) |  |  |
| C[C@]12CCC(=O)C=C1CC[C@@H]1[C@@H]2CC[C@]2(C)C(=O)CC[C@@H]12 | inactive | inactive | inactive | inactive | inactive | inactive | inactive |  |  |  |  |  |  | 36.2 µM (active) | 40.2 µM (active) |  |  |  | 45.5 µM (active) |  |
| CCOC(=O)C(O)(c1ccc(Cl)cc1)c1ccc(Cl)cc1 | inactive |  |  |  |  |  | inactive | inactive | inactive | 22 µM (active) | 59.7 µM (active) and 25.1 µM (active) | 80.1 µM (active) and 66.1 µM (active) | inactive |  |  | 55.2 µM (active) and 50.6 µM (active) | 68.6 µM (active) and 60.8 µM (active) |  |  | 81.7 µM (active) and 24.7 µM (active) |
| NS(=O)(=O)C(F)(F)C(F)(F)C(F)(F)C(F)(F)C(F)(F)C(F)(F)C(F)(F)C(F)(F)F |  |  | inactive |  |  | inactive |  | inactive | inactive | 46.1 µM (active) |  | 82.3 µM (active) | inactive |  |  | 47 µM (active) |  | 24.9 µM (active) |  | 46.1 µM (active) |
| CC(C)(c1ccccc1)c1ccc(O)cc1 | inactive | inactive |  | inactive | inactive |  |  |  | inactive |  | 71 µM (active) and 65.8 µM (active) | 73.1 µM (active) | inactive |  |  |  | 81.7 µM (active) and 70.4 µM (active) | 19.1 µM (active) |  |  |
| CC(c1ccc(O)cc1)(c1ccc(O)cc1)c1ccc(O)cc1 | inactive |  | inactive | inactive | inactive |  | inactive | inactive | inactive |  |  |  | inactive |  |  | 78.9 µM (active) | 80.8 µM (active) |  |  |  |
| CCC(=O)O[C@H]1CC[C@H]2[C@@H]3CCC4=CC(=O)CC[C@]4(C)[C@H]3CC[C@]12C | inactive | inactive |  | inactive | inactive |  | inactive | inactive | inactive | 82 µM (active) |  |  | inactive |  |  |  |  |  |  |  |
| Oc1c(Cl)c(Cl)c(Cl)c(Cl)c1Cl | inactive |  | inactive | inactive | inactive |  |  | inactive | inactive |  |  | 8.02 µM (active) | inactive |  |  | 5.71 µM (active) and 1.86 µM (active) | 11.1 µM (active) and 2.43 µM (active) | 0.801 µM (active) |  |  |
| O=C(N[C@H]1CN2CCC1CC2)c1cc2ccoc2cn1 | inactive | inactive | inactive | inactive | inactive | inactive | inactive | inactive | inactive |  |  |  | inactive |  |  |  |  |  |  |  |
| c1cc2ccc3cccc4ccc(c1)c2c34 | inactive | inactive | inactive | inactive | inactive | inactive | inactive | inactive | inactive |  |  |  | inactive |  |  |  |  |  |  |  |
| Nc1ccc(-c2ccc(N)cc2)cc1 | inactive | inactive | inactive | inactive | inactive | inactive | inactive | inactive | inactive |  |  |  | inactive |  |  |  |  |  |  |  |
| C=CC(=O)NCNC(=O)C=C | inactive | inactive | inactive | inactive | inactive | inactive | inactive | inactive | inactive |  |  |  | inactive |  |  |  |  |  |  |  |
| Clc1ccc(Cl)cc1 | inactive | inactive | inactive | inactive | inactive | inactive | inactive | inactive | inactive |  |  |  | inactive |  |  |  |  |  |  |  |
| CN(C)CCO | inactive | inactive | inactive | inactive | inactive | inactive | inactive | inactive | inactive |  |  |  | inactive |  |  |  |  |  |  |  |
| OCC(O)CO | inactive | inactive | inactive | inactive | inactive | inactive |  |  |  |  |  |  |  |  |  |  |  |  |  |  |
| ClC1=C(Cl)[C@]2(Cl)[C@@H]3[C@@H](Cl)[C@H]4O[C@H]4[C@@H]3C1(Cl)C2(Cl)Cl | inactive | inactive |  | inactive | inactive |  | inactive | inactive | inactive |  | 65.1 µM (active) |  | inactive |  |  |  | 72.3 µM (active) |  |  |  |
| Clc1ccc(C(c2ccccc2Cl)C(Cl)(Cl)Cl)cc1 (stereo not drawn) |  | inactive |  | inactive | inactive |  | inactive | inactive | inactive | 26.1 µM (active) and 68.2 µM (active) | 30.2 µM (active) and 62.2 µM (active) | 72.8 µM (active) |  |  |  | 46.3 µM (active) | 48.7 µM (active) and 76.4 µM (active) |  |  | 72.2 µM (active) |
| Oc1ccc(C(c2ccc(O)cc2)(C(F)(F)F)C(F)(F)F)cc1 | inactive | inactive |  | inactive | inactive |  |  |  |  | 82.1 µM (active) | 63.7 µM (active) and 71.3 µM (active) | 72.8 µM (active) |  | 57.4 µM (active) | 58.3 µM (active) | 54.2 µM (active) | 57.3 µM (active) and 69.7 µM (active) | 33 µM (active) | 53.9 µM (active) | 72.3 µM (active) |
| C[C@]12CCC(=O)C=C1CC[C@@H]1[C@@H]2CC[C@@]2(C)[C@H]1CC[C@]2(C)O | inactive | inactive | inactive | inactive | inactive | inactive | inactive | inactive |  |  |  | 47.1 µM (active) |  |  |  |  | 48.6 µM (active) |  |  |  |
| Cc1cccc([N+](=O)[O-])c1 | inactive | inactive | inactive | inactive | inactive | inactive | inactive | inactive | inactive |  |  |  | inactive |  |  |  |  |  |  |  |
| O=C(NC(=O)c1c(F)cccc1F)Nc1cc(Cl)c(OC(F)(F)C(F)F)c(Cl)c1 | inactive | inactive | inactive | inactive | inactive | inactive | inactive | inactive | inactive |  |  |  | inactive |  |  |  |  |  |  |  |
| CC(C)(O)C(=O)Nc1ccc([N+](=O)[O-])c(C(F)(F)F)c1 | inactive | inactive | inactive | inactive | inactive | inactive | inactive | inactive |  |  |  |  |  |  | 6.35 µM (active) |  |  |  | 21.7 µM (active) |  |
| CCCCCCCCCC[N+](C)(C)CCCCCCCCCC |  |  |  |  |  |  |  | inactive | inactive | 64 µM (active) and 27.4 µM (active) | 23.4 µM (active) and 21.1 µM (active) | 72.9 µM (active) and 39.8 µM (active) | inactive |  |  | 74.3 µM (active) and 39.7 µM (active) | 26.8 µM (active) and 35 µM (active) | 13.6 µM (active) |  | 23 µM (active) |
